Results with a measured potency or affinity are listed apart. The source made the active and inactive calls.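 Rule for the calls: active = compounds whose curve fit is tight, with span above 25% and half-effect concentration below 10 µM; inactive = the rest.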
target: Beta-adrenergic receptor kinase 1 (Homo sapiens) (UniProt P25098); test: aptamer displacement from bead-bound GRK2 – biochemical, cherry pick 1, bead flow cytometry, dose response (AID 504500); conditions: bead-bound biotinylated GRK2, FAM-aptamer displacement; series mostly up to 33 µM
Sequence (P25098 whole entry, looked up): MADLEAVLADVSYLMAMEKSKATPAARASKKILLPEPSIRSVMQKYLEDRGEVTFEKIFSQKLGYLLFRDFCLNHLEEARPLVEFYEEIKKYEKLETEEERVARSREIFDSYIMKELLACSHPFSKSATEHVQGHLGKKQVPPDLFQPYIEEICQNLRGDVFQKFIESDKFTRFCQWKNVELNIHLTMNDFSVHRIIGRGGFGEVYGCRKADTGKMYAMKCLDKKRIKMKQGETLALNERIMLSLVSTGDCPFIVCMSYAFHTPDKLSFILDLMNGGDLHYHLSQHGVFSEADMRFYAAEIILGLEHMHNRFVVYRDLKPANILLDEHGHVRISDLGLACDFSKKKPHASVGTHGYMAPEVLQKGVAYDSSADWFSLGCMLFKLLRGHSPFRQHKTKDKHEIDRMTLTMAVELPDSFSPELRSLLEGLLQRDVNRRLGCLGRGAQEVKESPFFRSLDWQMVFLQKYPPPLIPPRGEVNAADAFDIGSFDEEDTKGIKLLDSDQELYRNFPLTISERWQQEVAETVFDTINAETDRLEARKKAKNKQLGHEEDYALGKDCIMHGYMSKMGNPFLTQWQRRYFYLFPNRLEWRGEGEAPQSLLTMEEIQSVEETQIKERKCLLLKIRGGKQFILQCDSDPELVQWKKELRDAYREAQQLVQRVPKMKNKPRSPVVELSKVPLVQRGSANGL

outcome, inactive:
COc1ccccc1-[n+]1c(C)cc(/C=C2\Sc3ccccc3N2C)cc1C
CCOc1ccccc1NC(=O)CCS(=O)(=O)c1ccc(Br)cc1
Cc1cc2ccccc2n1CCNC(=O)c1ccc(S(=O)(=O)N2CCCCC2)cc1
CCN1/C(=C/C=C/c2sc3ccccc3[n+]2CC)Sc2ccccc21
O=C(CCS(=O)(=O)c1ccc(Br)s1)Nc1ccccc1Br
CCc1ccccc1NC(=O)CCS(=O)(=O)c1ccc(Br)cc1
O=C(O)C1Nc2c(O)cc(Cl)c([N+](=O)[O-])c2C2C=CCC12 (stereo unspecified)
CCOC(=O)c1sc(NCc2ccco2)c(-c2nc3ccccc3s2)c1N
COc1ccc2nc(SCC(=O)Nc3ccc4c(c3)OCCO4)[nH]c2c1
Cc1oc(-c2ccc(Cl)cc2)nc1CN1CCCC(C(=O)NCc2cccnc2)C1 (stereo unspecified)
CNC(=O)c1[nH]cnc1C(=O)Nc1cccc(Cl)c1
O=C(CCS(=O)(=O)c1ccc(Br)cc1)NCc1ccco1
CC(=O)Nc1ccc(N(C)C)cc1[N+](=O)[O-]
COC(=O)c1ccccc1NC(=O)CCS(=O)(=O)c1ccc(Br)s1
CCN1/C(=C/c2ccc3cccc(C)c3[n+]2CC)Sc2ccccc21
C=C(C)C(=O)Nc1cccc(C2=NOC3(C2)C[C@H](C(N)=O)N(C(=O)CC#N)C3)c1 (stereo partly specified)
CC(C)C(C(=O)O)N1C(=O)/C(=C/C=C/c2ccco2)SC1=S (stereo unspecified)
COc1ccc(N2CCN(C(CNS(=O)(=O)c3ccccc3)c3ccccc3)CC2)cc1 (stereo unspecified)
O=C(CCS(=O)(=O)c1ccc(Br)cc1)NC1CCCC1
COc1ccc(OC)c(N2C(=O)[C@@H]3C(c4ccccc4Cl)=NO[C@@H]3C2=O)c1
COc1ccc(CCNC(=O)CCS(=O)(=O)c2ccc(Br)cc2)cc1OC
Cc1ccc(C(=O)Nc2cccc(C(=O)NCc3ccco3)c2)cc1
Cc1cccc(CCNC(=O)CCS(=O)(=O)c2ccc(Br)cc2)c1
CCN1/C(=C/C(C)=C/c2sc3ccccc3[n+]2CC)Sc2ccccc21
Cc1cc2ccccc2n1CCNC(=O)C(C)Oc1ccccc1 (stereo unspecified)
CCOc1ccc(CCNC(=O)CCS(=O)(=O)c2ccc(Br)cc2)cc1OCC
COc1ccc(S(=O)(=O)NCC(c2ccc(F)cc2)N2CCN(C)CC2)cc1 (stereo unspecified)
CCC(/C=C1\Sc2ccc(OC)cc2N1CC)=C\c1sc2ccc(OC)cc2[n+]1CCCS(=O)(=O)[O-]
O=C(CCS(=O)(=O)c1ccc(Br)cc1)NCCc1ccccc1
COc1ccc(N2CCN(C(CNS(=O)(=O)c3ccc(C)cc3)c3ccccc3)CC2)cc1 (stereo unspecified)
C#CCSc1nc2sc3c(c2c(=O)n1C)CCC3

Source: PubChem BioAssay AID504500 (NMMLSC, 2011)
